Laboratory results published in ChEMBL document CHEMBL4513146, “CO-ADD screening of Karazin Kharkiv National University (Ukraine) compounds”.
Results with a measured potency or affinity are listed apart.

How the values were obtained:
Staphylococcus aureus = conditions: Concentration 32 ug.mL-1;; ASSAY_TEST Inhibition of Bacterial Growth; detection method Absorption (OD600); MEDIA CAMHB; plate type 384well; NBS; CORNING #3640; time 18 hr
Escherichia coli = conditions: Concentration 32 ug.mL-1;; ASSAY_TEST Inhibition of Bacterial Growth; detection method Absorption (OD600); MEDIA CAMHB; plate type 384well; NBS; CORNING #3640; time 18 hr

| SMILES | Inhibition (Staphylococcus aureus) | Inhibition (Escherichia coli) |
| --- | --- | --- |
| CCc1nnc2c(SCC(=O)Nc3ccc(C)cc3Br)nc3ccccc3n12 | 2.22% | -2.07% |
| Cc1cc(C)cc(Nc2nc(C)cc3nn(CC(=O)Nc4cc(F)cc(F)c4)c(=O)n23)c1 | 7.68% | -2.61% |
| O=C(Cn1nc2ccc(Sc3cccc(F)c3)nn2c1=O)Nc1cccc(Cl)c1 | -0.09% | -4.86% |
| COc1cc(NC(=O)Cn2nc3ccc(SC4CCCCC4)nn3c2=O)cc(OC)c1 | -2.94% | -6.19% |
| COc1cccc(NC(=O)Cn2nc3c(N4CCCC4)nccn3c2=O)c1 | -2.28% | -3.58% |
| Cc1ccc(Cl)cc1NC(=O)Cn1nc2c(N3CCOCC3)nc3ccccc3n2c1=O | -1.67% | -9.52% |
| COc1ccc(NC(=O)Cn2nc3nc(N4CCCCCC4)ccn3c2=O)cc1Cl | -1.58% | -10.88% |
| COc1ccc(NC(=O)Cn2nc3c(N4CCCC4)nccn3c2=O)cc1Cl | 12.62% | -0.96% |
| Cc1cccc(Cn2nc3c(=O)n(-c4cccc(Cl)c4C)ccn3c2=O)c1 | -1.78% | -16.69% |
| Cc1cc(C)c(NC(=O)Cn2nc3c4cc(-c5ccc(C)c(C)c5)nn4ccn3c2=O)c(C)c1 | -7.12% | -12.18% |
| COc1cccc(Oc2nccn3c(=O)n(CC(=O)Nc4ccc(C(C)C)cc4)nc23)c1 | -2.58% | -7.16% |
| Cn1c(=O)c2sccc2n2c(=O)n(CCOc3ccccc3)nc12 | -2.74% | -12.23% |
| CCOC(=O)c1cccc(NC(=O)Cn2nc3c4cc(-c5ccc(C)c(C)c5)nn4ccn3c2=O)c1 | -12.42% | -16.13% |
| COc1cc(OC)c(NC(=O)Cn2nc3c(N4CCOCC4)nccn3c2=O)cc1Cl | 4.84% | -1.96% |
| CC(C)c1nnc2c(SCC(=O)Nc3ccccc3C(F)(F)F)nc3ccccc3n12 | 6.66% | -3.21% |
| COc1cc(NC(=O)C(C)Sc2nnc3c(=O)n(-c4cccc(OC)c4)ccn23)cc(OC)c1 (stereo not given) | -2.41% | -14.15% |
| O=C(CCc1nnc2c(N3CCCCC3)nc3ccccc3n12)NCc1ccc(Cl)cc1 | 12.63% | 0.78% |
| CCCCc1ccc(NC(=O)Cn2c(=O)c3nnc(CCC)n3c3ccccc32)cc1 | 2.94% | -1.42% |

| SMILES | Inhibition (Staphylococcus aureus) | Inhibition (Escherichia coli) |
| --- | --- | --- |
| Cc1cccc(N(CC(=O)OC(C)(C)C)S(=O)(=O)c2cccn3c(C)nnc23)c1 | 5.88% | -7.68% |
| COC(=O)c1ccc(Cn2nc3ccc(S(=O)(=O)N4CCCCCC4)cn3c2=O)o1 | -11.6% | -1.2% |
| CCOc1ccc(NC(=O)Cn2nc3c(Sc4cccc(F)c4)nccn3c2=O)cc1 | 1.32% | -8.75% |
| CC(C)CCn1c(=O)c2ccc(C(=O)NC3CCCCC3)cc2n2c(=O)n(CC#N)nc12 | 5.76% | -7.09% |
| COc1ccc(NC(=O)Cn2nc3c4c5c(sc4ncn3c2=O)CCCC5)cc1 | 2.3% | -5.34% |
| O=C(CCc1nnc2c3cc(-c4ccc(F)cc4)nn3ccn12)N1CCC(Cc2ccccc2)CC1 | 6.97% | -0.02% |
| Cc1nnc2c(=S)[nH]c3ccccc3n12 | 19.6% | 10.5% |
| CC(C)c1nnc2c(=O)n(CC(=O)Nc3ccccc3)c3ccccc3n12 | 12.53% | 4.36% |
| CCc1nnc2c(SCC(=O)Nc3cc(Cl)ccc3OC)nc3ccccc3n12 | 7.98% | 4.84% |
| CSc1ccc(CNC(=O)Cn2nc3c(Oc4ccc(C)cc4)nccn3c2=O)cc1 | -14.59% | -5.13% |
| O=C(Cn1nc2ccc(SC3CCCCC3)nn2c1=O)Nc1ccc2c(c1)OCO2 | -7.41% | -17.56% |
| COc1cc(OC)c(NC(=O)Cn2nc3ccc(Sc4cccc(F)c4)nn3c2=O)cc1Cl | 4.57% | -1.59% |
| Cc1cccc(N(Cc2cccc(F)c2)S(=O)(=O)c2cccn3c(C)nnc23)c1 | 20.9% | -1.19% |
| Cc1ccc(-c2cc3c4nn(CC(=O)Nc5ccccc5F)c(=O)n4ccn3n2)cc1C | -4% | -9.57% |
| COc1cccc(Cn2nc3ccc(-c4ccccc4)nn3c2=O)c1 | 13.4% | -1.58% |
| CCCCc1ccc(NC(=O)CSc2nnc3c4cc(-c5ccc(C)cc5)nn4ccn23)cc1 | 10.93% | 0.28% |
| Cc1ccc(-c2cc3c4nn(CC(=O)Nc5ccccc5Br)c(=O)n4ccn3n2)cc1C | 9.34% | -2.39% |
